Screening data (PubChem BioAssay)
Sampled rows, rich in hits. Any-hit rate of the full collection: about 7.1%.
ELG1 genotox – qHTS screen for small molecules that induce genotoxicity in human embryonic kidney (HEK293T) cells expressing luciferase-tagged ELG1; HEK293T ELG1-luciferase reporter, luminescence, 16 h; Potency, µM (top dose mostly 46 µM), usual class: activators; 330,000 compounds, 1.3% hits; AID 504466, 2011; further: nearly all actives have a fitted effect of over 60% in size
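DMSO vehicle served as control against compound-treated ELG1-luciferase HEK293T cells; exposure lasted 16 hr at 37 °C and 5% CO2, followed by ONE-Glo luminescence detection after 30 min.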
SW480 rereplic – A quantitative high throughput screen for small molecules that induce DNA re-replication in SW480 colon adenocarcinoma cells | Potency, µM (titrated, usually from 46.1 µM), hits mostly activators | SW480 DNA re-replication, Hoechst DNA content imaging, 48 h | 340,000 compounds, 1.8% hits; further: nearly all actives have a fitted effect of over 55% in size
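Quantitative HTS format with DMSO vehicle controls; 48 hr drug incubation at 37 C, then 40 min Hoechst staining and scanning imager measurement at 405 nm excitation.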
MCF10A rerep – A quantitative high throughput screen for small molecules that induce DNA re-replication in MCF 10a normal breast cells; Potency, µM (highest dose often 46.1 µM), usual class: activators; 350,000 compounds, 2.9% hits; MCF 10A DNA re-replication, Hoechst nuclear intensity, 48 h; further: nearly all actives have a fitted effect of over 50% in size
ELG1 DNA repair – qHTS screen for small molecules that inhibit ELG1-dependent DNA repair in human embryonic kidney (HEK293T) cells expressing luciferase-tagged ELG1. Potency, µM (series often up to 46.1 µM), usual class: inhibitors. 330,000 compounds, 2.3% hits. AID 504467, 2011. HEK293T ELG1-luciferase reporter, luminescence, 16 h; DNA damage induced by 5-fluorouridine; further: nearly all actives have a fitted effect of over 55% in size
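In this reporter screen, reduction of luminescence relative to DMSO vehicle indicated activity. Compounds and 5-fluorouridine were added together to 2,000 cells per well, incubated for 16 hr at 37 °C, then developed with ONE-Glo.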
AT treatment – qHTS Assay for Identifying a Potential Treatment of Ataxia-Telangiectasia. Potency, µM (titrated, usually from 57.5 µM), usual class: activators. F2112 A-T fibroblasts, KAP-1 phosphorylation AlphaLISA; neocarzinostatin DNA damage 30 min before lysis. 320,000 compounds, 0.19% hits; further: nearly all actives have a fitted effect of over 45% in size
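hTERT-immortalized A-T patient fibroblasts (F2112), 500 cells/well in OPTI-MEM, 1% FBS, got compounds for 60 min, then NCS for 30 min at 37C. Lysates were then assayed for phospho-KAP-1 by AlphaLISA (anti-pKAP1 donor, anti-KAP1 acceptor beads), 6 hr at 25C.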
p53 reactivator – qHTS assay for re-activators of p53 using a Luc reporter | H1299 p53-A138V BP100-luciferase reporter, luminescence, 24 h | Potency, µM (series often up to 92.2 µM), most hits filed as activators | 320,000 compounds, 0.063% hits | AID 504706, 2011; further: nearly all actives have a fitted effect of over 45% in size
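H1299 (p53-null), stable ts p53-A138V + BP100-Luc; 1000 cells/well, Opti-MEM/10% FBS; cpd 4 pt, 1:5; 24 h, 37 deg C, 5% CO2; detection reagent 10 min RT; luminescence.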
Each line names hits and unclear results; the compound was inactive in the other large screens. The call rests on the fitted dose curve; in most records, active means well fitted curve in the direction sought with a large enough effect; inconclusive means small, poorly fitted or top-dose-only effect, or another doubt; inactive means no such curve, though single readings can be large; an effect the other way counts as inactive or inconclusive.

CN(CC(=O)Nc1ccccc1Cl)C(=O)c1cccc(S(=O)(=O)N2CCN(c3ccccc3)CC2)c1	none (no result: ELG1 genotox, ELG1 DNA repair, AT treatment, p53 reactivator)
COc1ccc(C(=O)OCC(=O)NCC2CCCCC2)c(OC)c1	none
COc1ccc(Cl)cc1NC(=O)CN(C)CC(=O)Nc1ccccc1N1CCOCC1	SW480 rereplic 5.17µM, MCF10A rerep inconclusive, ELG1 DNA repair inconclusive
Cc1nc2ccccn2c1C(=O)N/N=C/c1ccc([N+](=O)[O-])cc1	none
C=CCOc1ccc(Br)cc1/C=C1/SC(=Nc2ccc(C(=O)O)cc2)NC1=O	MCF10A rerep 8.2µM
COc1ccc(C(=O)Nc2ccc3ccccc3c2)cc1OC	ELG1 genotox inconclusive, ELG1 DNA repair inconclusive (no result: p53 reactivator)
O=C(NCCc1ccco1)C(=O)NCC1CCCN1S(=O)(=O)c1ccccc1 (stereo unspecified)	SW480 rereplic 16.4µM, MCF10A rerep inconclusive, ELG1 DNA repair inconclusive
COc1ccc(CC(=O)Nc2ccccc2-c2ccccc2)cc1OC	none
CC(=O)OC[C@]12CC[C@H]3[C@@](C)(CC[C@H]4C(C)(C)CCC[C@]34C)[C@@H]1C[C@@H](C1=CC(=O)O[C@@H]1OC(C)=O)O2	none (no result: SW480 rereplic, MCF10A rerep)
O=C(OCc1ccc(O)cc1)c1c(-c2ccsc2)oc2ccc(N3CCOCC3)cc12	SW480 rereplic 21µM, MCF10A rerep 21µM, ELG1 DNA repair inconclusive
Cc1nn(C)c(C(=O)N/N=C/c2ccc(Br)cc2)c1Cl	none
COc1cc2c(cc1OC)CN(c1nc(CN3CCOCC3)nc3sc4c(c13)CCC(C)C4)CC2 (stereo unspecified)	SW480 rereplic inconclusive, MCF10A rerep inconclusive, ELG1 DNA repair 7.3µM
Cc1sc2nc(Cc3ccccc3)[nH]c(=O)c2c1-c1ccccc1	none
COc1ccc(N2C(=NC(=O)C3CC3)SC3CS(=O)(=O)CC32)cc1Cl (stereo unspecified)	none
O=C(Nc1c(C(=O)Nc2cccc(F)c2)oc2ccccc12)c1ccc2c(c1)OCO2	ELG1 genotox inconclusive
COc1cc(C2C3=C(COC3=O)Oc3cc4c(cc32)OCO4)cc(OC)c1OC(C)=O (stereo unspecified)	SW480 rereplic 0.13µM, MCF10A rerep inconclusive (no result: ELG1 genotox, ELG1 DNA repair, AT treatment, p53 reactivator)
COc1ccc(/C=N\N=C2/SC(CC(=O)O)C(=O)N2c2ccc(O)cc2)cc1 (stereo unspecified)	MCF10A rerep 16µM
Cc1ccc(Cn2c(=N)n(CC(=O)c3ccc([N+](=O)[O-])cc3)c3ccccc32)cc1	ELG1 genotox inconclusive, SW480 rereplic inconclusive, MCF10A rerep 9.2µM
CC(C)C(OC(=O)CN1C(=O)COc2ccccc21)C(=O)NC1CCCC1 (stereo unspecified)	none
O=C(Nc1ncccc1Cl)c1ccc2c(c1)OCCO2	ELG1 genotox 5.17µM, ELG1 DNA repair inconclusive
Cc1ccc(S(C)(=O)=O)cc1C(=O)OCC(=O)N(Cc1ccccc1)Cc1ccccc1	ELG1 DNA repair inconclusive
C/C(=N\NC(=O)c1cccc(N/N=C(\C)c2cc(O)ccc2O)c1)c1cc(O)ccc1O	SW480 rereplic inconclusive, ELG1 DNA repair 16.4µM
CC(C)=CCOc1ccc(/C=C/C(=O)c2ccc(OCC=C(C)C)cc2OCC(=O)O)cc1	MCF10A rerep 12µM (no result: ELG1 genotox, ELG1 DNA repair, AT treatment, p53 reactivator)
COc1c(Br)cc(Br)cc1C(=O)Nc1ccccc1N1CCCC1	none
CC(=O)Nc1cccc(C(=O)N/N=C/c2ccc(F)cc2)c1	ELG1 genotox 16µM, ELG1 DNA repair inconclusive, p53 reactivator inconclusive
CC(=O)c1ccc(-c2ccc(C(=O)Nc3nc(-c4ccccn4)cs3)o2)cc1	SW480 rereplic inconclusive, MCF10A rerep 16µM, ELG1 DNA repair 18µM, p53 reactivator inconclusive
O=C(/C=C\Nc1cccc(F)c1)c1cccs1	ELG1 genotox inconclusive, ELG1 DNA repair inconclusive, p53 reactivator inconclusive
CC(C)C[C@H]1CNC(=S)N1CC1CCN(CCCC2CCCCC2)CC1	MCF10A rerep inconclusive (no result: ELG1 genotox, ELG1 DNA repair, AT treatment, p53 reactivator)
Fc1ccc(/C=C\c2nccc3c2[nH]c2ccccc23)cc1	SW480 rereplic 18.4µM, MCF10A rerep 6.51µM
O=C(O)c1ccc2c(=O)n3c(nc2c1)/C(=C/c1cccc(Cl)c1Cl)CC3	none
CC1=C(C(=O)N(C)C)C(c2ccc(N3CCOCC3)cc2)NC(=O)N1 (stereo unspecified)	SW480 rereplic 18µM, MCF10A rerep 0.92µM
COc1ccc(-c2nc(CS(=O)CC(=O)NC(C)CCc3ccccc3)c(C)o2)cc1OC (stereo unspecified)	ELG1 DNA repair 18µM
O=[N+]([O-])c1ccc(Cl)c2cccnc12	none
COc1ccc(-c2noc(CN(C(=O)C(C)(C)C)C(C)C)n2)cc1	ELG1 genotox 15µM, ELG1 DNA repair inconclusive (no result: AT treatment)
O=C(COC(=O)c1ccc2ncsc2c1)Nc1ccccc1Br	none
CC(C)NC(=O)c1ccc(N(Cc2ccccc2)S(C)(=O)=O)cc1	none
N#CC1C(=O)c2ccccc2C1c1ccccc1 (stereo unspecified)	SW480 rereplic 18.4µM, MCF10A rerep 14.6µM (no result: ELG1 genotox, ELG1 DNA repair, AT treatment, p53 reactivator)
C=CC[C@@H](CC(=O)N(CCO)Cc1ccccc1)C(=O)N[C@@H](COC(=O)[C@@H](CC=C)CC(=O)OC(C)(C)C)Cc1c[nH]c2ccccc12	MCF10A rerep inconclusive, ELG1 DNA repair inconclusive
C#CC(C)(CC)NC(=O)Cn1nnc(-c2cccc(C(F)(F)F)c2)n1 (stereo unspecified)	ELG1 DNA repair inconclusive
Cn1ncc(SCc2ccccc2)c(Cl)c1=O	SW480 rereplic inconclusive, MCF10A rerep inconclusive, ELG1 DNA repair 8.2µM
OCC1CCN(Cc2cn(Cc3ccccc3)nc2-c2cc3ccccc3o2)CC1	none
Cn1c(SCC(=O)N2c3ccccc3Sc3ccc(Cl)cc32)nnc1-c1ccco1	MCF10A rerep inconclusive, ELG1 DNA repair 18µM
Cc1ccc(NC(=O)CSc2nc(-c3ccco3)cc(C(F)(F)F)n2)cc1C	SW480 rereplic 2.59µM, MCF10A rerep 1.16µM, ELG1 DNA repair inconclusive (no result: AT treatment)
COc1ccc(/C=C/c2nc(-c3ccccc3)cc(=O)[nH]2)cc1	SW480 rereplic inconclusive, MCF10A rerep inconclusive
CC(=O)N(/N=C1\Sc2ccccc2C1=O)c1ccc(C)cc1C	ELG1 genotox 14.6µM, ELG1 DNA repair inconclusive
Cc1cc2nc(-c3ccc(NC(=O)C(C)C)cc3)oc2cc1C	ELG1 genotox 0.82µM, ELG1 DNA repair inconclusive, p53 reactivator inconclusive
